The text below walks through data of PubChem BioAssay (EPA / NIEHS).

Results filed as inconclusive are left out. Calls of active or inactive are those of the source. The calls were made as follows: active = hit-call score of the fitted dose curve at least 0.9, where 1 is the maximum; inconclusive = response in the unintended direction; inactive = score below 0.9.

Chain of Estrogen receptor (Homo sapiens) (P03372 whole entry, looked up, the tested form may be a part): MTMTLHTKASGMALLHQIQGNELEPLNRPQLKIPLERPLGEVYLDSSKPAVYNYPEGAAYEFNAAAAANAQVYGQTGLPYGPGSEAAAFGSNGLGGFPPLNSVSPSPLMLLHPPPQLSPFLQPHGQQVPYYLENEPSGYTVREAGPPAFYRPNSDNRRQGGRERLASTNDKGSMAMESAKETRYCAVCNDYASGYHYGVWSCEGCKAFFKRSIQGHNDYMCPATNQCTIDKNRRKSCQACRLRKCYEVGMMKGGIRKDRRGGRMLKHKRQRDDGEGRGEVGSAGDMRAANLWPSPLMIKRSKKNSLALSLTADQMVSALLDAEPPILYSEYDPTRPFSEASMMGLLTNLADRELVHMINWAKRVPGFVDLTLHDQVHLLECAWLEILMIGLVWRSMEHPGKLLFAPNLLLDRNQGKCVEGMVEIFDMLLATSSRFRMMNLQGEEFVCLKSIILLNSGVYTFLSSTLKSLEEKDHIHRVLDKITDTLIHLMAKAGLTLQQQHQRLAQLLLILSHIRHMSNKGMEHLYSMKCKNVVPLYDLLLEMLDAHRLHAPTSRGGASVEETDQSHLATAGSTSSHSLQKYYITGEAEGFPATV
Chain of Estrogen receptor (Homo sapiens) + Estrogen receptor beta (Homo sapiens) (P03372 whole entry, looked up, the tested form may be a part): as above
Chain of Estrogen receptor (Homo sapiens) + Estrogen receptor beta (Homo sapiens) (Q92731 whole entry, looked up, the tested form may be a part): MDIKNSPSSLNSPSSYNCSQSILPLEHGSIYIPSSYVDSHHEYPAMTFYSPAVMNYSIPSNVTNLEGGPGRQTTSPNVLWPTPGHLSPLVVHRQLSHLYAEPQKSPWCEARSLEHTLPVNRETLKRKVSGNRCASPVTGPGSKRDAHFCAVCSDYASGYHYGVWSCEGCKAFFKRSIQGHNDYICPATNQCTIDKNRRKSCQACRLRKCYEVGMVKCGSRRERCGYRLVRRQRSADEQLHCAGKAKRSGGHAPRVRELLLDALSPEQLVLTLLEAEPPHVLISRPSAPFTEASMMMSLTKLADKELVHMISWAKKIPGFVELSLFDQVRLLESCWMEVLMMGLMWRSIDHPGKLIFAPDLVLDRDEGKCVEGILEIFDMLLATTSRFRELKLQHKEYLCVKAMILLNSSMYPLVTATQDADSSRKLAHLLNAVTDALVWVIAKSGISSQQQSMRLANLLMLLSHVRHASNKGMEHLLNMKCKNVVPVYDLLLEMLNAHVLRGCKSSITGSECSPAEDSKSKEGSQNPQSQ
Chain of Bile acid receptor (Homo sapiens) (Q96RI1 whole entry, looked up): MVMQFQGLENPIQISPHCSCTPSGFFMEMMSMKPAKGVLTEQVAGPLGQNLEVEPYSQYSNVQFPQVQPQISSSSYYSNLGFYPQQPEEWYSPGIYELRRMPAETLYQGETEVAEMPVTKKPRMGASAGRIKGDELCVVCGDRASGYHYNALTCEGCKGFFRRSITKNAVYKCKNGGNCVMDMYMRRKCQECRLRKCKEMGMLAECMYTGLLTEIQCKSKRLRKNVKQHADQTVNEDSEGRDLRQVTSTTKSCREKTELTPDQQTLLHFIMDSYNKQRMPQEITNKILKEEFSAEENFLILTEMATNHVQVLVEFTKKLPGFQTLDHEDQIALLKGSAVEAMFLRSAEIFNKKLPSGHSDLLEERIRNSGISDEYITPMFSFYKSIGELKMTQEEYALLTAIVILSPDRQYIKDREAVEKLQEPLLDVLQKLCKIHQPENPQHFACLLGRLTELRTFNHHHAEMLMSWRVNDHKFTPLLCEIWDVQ
Chain of Androgen Receptor/SRC-1 Co-activator, AR (gene 367) (P10275 whole entry, looked up, the tested form may be a part): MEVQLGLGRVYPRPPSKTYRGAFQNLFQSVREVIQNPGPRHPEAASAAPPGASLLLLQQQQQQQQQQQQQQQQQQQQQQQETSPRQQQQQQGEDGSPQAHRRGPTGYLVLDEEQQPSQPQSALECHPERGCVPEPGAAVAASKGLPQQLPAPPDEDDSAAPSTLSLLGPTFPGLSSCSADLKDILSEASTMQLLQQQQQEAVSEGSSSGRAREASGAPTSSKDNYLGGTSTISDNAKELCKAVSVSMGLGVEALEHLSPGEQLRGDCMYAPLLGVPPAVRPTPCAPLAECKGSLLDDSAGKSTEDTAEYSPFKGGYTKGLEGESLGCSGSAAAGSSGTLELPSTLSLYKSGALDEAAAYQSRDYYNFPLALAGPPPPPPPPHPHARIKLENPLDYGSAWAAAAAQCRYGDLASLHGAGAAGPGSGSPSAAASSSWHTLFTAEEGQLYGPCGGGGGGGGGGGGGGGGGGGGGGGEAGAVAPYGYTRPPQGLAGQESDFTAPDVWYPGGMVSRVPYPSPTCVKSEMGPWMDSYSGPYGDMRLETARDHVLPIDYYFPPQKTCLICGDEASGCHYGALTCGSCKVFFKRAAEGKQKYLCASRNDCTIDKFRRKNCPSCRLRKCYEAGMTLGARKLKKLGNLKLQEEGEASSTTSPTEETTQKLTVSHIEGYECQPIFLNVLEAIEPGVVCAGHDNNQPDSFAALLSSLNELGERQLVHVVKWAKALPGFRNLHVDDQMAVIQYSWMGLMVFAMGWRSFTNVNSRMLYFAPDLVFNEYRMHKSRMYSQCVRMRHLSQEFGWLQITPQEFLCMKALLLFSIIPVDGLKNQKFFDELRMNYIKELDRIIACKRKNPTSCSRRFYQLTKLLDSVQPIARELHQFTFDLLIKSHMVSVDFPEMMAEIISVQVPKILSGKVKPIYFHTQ

The first assay concerns the target Bile acid receptor (Homo sapiens) (UniProt Q96RI1). In words: NVS_NR_hFXR_Antagonist: NovaScreen (NVS) Nuclear Receptor Binding Assay for human Farnesoid X Receptor Antagonism (FXR) (AID 2283350). How it is done:
NVS_NR_hFXR_Antagonist is a biochemical, single-readout assay that uses extracted gene-proteins in a cell-free assay. Measurements were taken 1 hour after chemical dosing in a 384-well plate.NVS_NR_hFXR_Antagonist is one of one assay component(s) measured or calculated from the NVS_NR_hFXR_Antagonist assay. It is designed to make measurements of fluorescent resonance energy transfer, a form of binding reporter, as detected with fluorescent resonance energy transfer signals by Time-Resolved Fluorescence Resonance Energy Transfer (TR-FRET) technology.Data from the assay component NVS_NR_hFXR_Antagonist was analyzed into 1 assay endpoint. This assay endpoint, NVS_NR_hFXR_Antagonist, was analyzed in the positive analysis fitting direction relative to DMSO as the negative control and baseline of activity. Using a type of binding reporter, loss-of-signal activity can be used to understand changes in the binding as they relate to the gene NR1H4. Furthermore, this assay endpoint can be referred to as a primary readout, because the performed assay has only produced 1 assay endpoint. To generalize the intended target to other relatable targets, this assay endpoint is annotated to the nuclear receptor intended target family, where the subfamily is non-steroidal.
Binding assays used specific radioligands (tritiated, iodinated) with non-radioactive competitive displacement ligands in agonist or antagonist protocols (as indicated) and various reference compounds and inhibitors to titrate specific binding to receptors and transporters. Most enzyme assays (CYPs, kinases, phosphatases, proteases, HDACs) used recombinant protein and specific substrates (fluorescence mostly, some colorimetric and radioactive) and inhibitors, followed by a biochemical separation of substrate and product. All assays for the biochemical HTS were initially run in duplicate at a single concentration (10 uM for CYP450 assays and 25 uM for all others). […] Each assay was run with positive and negative controls, and concurrent controls on every plate. The follow-up (secondary) screen tested active chemical-pairs in concentration series, as well as a few additional assays not tested in the primary screen, some selected negative inactives, and several cases re-run in the concentration series for confirmatory purposes.
Turning to `Cc1ccc(Cl)cc1`, the compound was classed as inactive.

In the case of `CCCCCCCCCCCC(=O)OC`, the compound was called inactive.

As for `COc1cc(-c2nc(NC(=O)c3cc4cc(C)cc(C)c4n3CC(=O)O)sc2CCC2CCCCC2)c(OC)cc1Cl`, the call was inactive.

A further assay has as its target Estrogen receptor (Homo sapiens) (UniProt P03372). Kind of assay: OT_ER_ERaERa_0480: Odyssey Thera (OT) 8-hour HEK293T Protein-Complementation Assay for Estrogen Receptor-alpha/-alpha Homodimer (AID 2283351).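 Also: rise in fluorescence from reassembled reporter fragments on ERα LBD homodimer in nucleus or whole cell.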 An outline of the steps:
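The readout is complementation of fragments fused to the human ER alpha ligand-binding domain (aa 310-547), stably expressed in HEK293T cells. After 8 h of exposure, the increase in nuclear/cytoplasmic fluorescence was measured by laser scanning cytometry and fitted relative to DMSO.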
As for `c1cc(-c2ccncc2)ccn1`, the outcome was inactive.

On to `CCCCCCCCCCCCCCCCCC(=O)O`, for which the compound was classed as inactive.

In the case of `Cc1ccc(Cl)cc1`, the result was inactive.

For `CC(=O)C(C)=CC1C(C)=CCCC1(C)C` (stereo unspecified), the result was inactive.

In the case of `CC(=O)OC/C=C(\C)CCC=C(C)C`, the outcome was inactive.

In the case of `OC[C@@H](O)[C@@H](O)[C@H](O)[C@H](O)CO`, the compound was classed as inactive.

As to `C[C@]12C=CC(=O)C=C1CC[C@@H]1[C@@H]2C(=O)C[C@@]2(C)[C@H]1CC[C@]2(O)C(=O)CO`, the outcome was inactive.

With `C=CCc1ccc(O)c(OC)c1`, the compound was called inactive.

As to `CCNc1cccc(C)c1`, the call was inactive.

`CN[C@H]1CC[C@@H](c2ccc(Cl)c(Cl)c2)c2ccc(S(N)(=O)=O)cc21`: the outcome was inactive.

In the case of `Cc1cc(NC(=O)C(=O)O)cc(C)c1Oc1ccc(O)c2c1CCC2`, the compound was called inactive.

For `CNCc1cc(F)ccc1Oc1ccc(Cl)c(Cl)c1`, the compound was called inactive.

The next assay addresses Estrogen receptor (Homo sapiens) + Estrogen receptor beta (Homo sapiens) (UniProt P03372+Q92731). In words: OT_ER_ERaERb_0480: Odyssey Thera (OT) 8-hour HEK293T Protein-Complementation Assay for Estrogen Receptor-alpha/-beta Heterodimer (AID 2283352). An outline of the steps: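 Fluorescence intensity readout from a protein-fragment complementation reporter in HEK293T; ER-alpha/ER-beta LBD heterodimer. Dosing 8 h. Gain-of-signal fit relative to DMSO negative control; laser scanning cytometry of whole-well cell population.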
Turning to `CCCCc1ccc2c(n1)[C@@H](c1ccc(OC)cc1C[C@H](C)C(=O)O)[C@H](C(=O)O)[C@H]2c1ccc2c(c1)OCO2`, the outcome was inactive.

In the case of `O=C(O)Cc1ccccc1Nc1c(Cl)cccc1Cl`, the result was inactive.

On to `COC(=O)c1ccc(O)cc1`, for which the AC50 – broadly, the concentration giving half of the maximal activity seen – was 50 µM (active).

Consider `CCCCCCCCCCCC(=O)OC`, for which the outcome was inactive.

For the compound `COc1cc(-c2nc(NC(=O)c3cc4cc(C)cc(C)c4n3CC(=O)O)sc2CCC2CCCCC2)c(OC)cc1Cl`, the outcome was inactive.

A further assay concerns the target Androgen Receptor/SRC-1 Co-activator, AR (gene 367) (UniProt P10275). In words: OT_AR_ARSRC1_0480: Odyssey Thera (OT) 8-hour HEK293T Protein-Complementation Assay for Androgen Receptor/SRC-1 Co-activator (AID 2283354).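 Also: hits raise the complementation signal above DMSO so AC50 marks enhancers.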 An outline of the steps: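 HEK293T cells stably expressing AR and SRC-1 fused to split Venus YFP fragments via (Gly4Ser)2 linkers were read 8 h after compound dosing. Complementation was imaged at 488 and 635nm, and nuclear/cytoplasmic fluorescence ratio (488nm) was taken over ≥400 cells; gain-of-signal versus DMSO.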
On to `O=C(O)Cc1ccccc1Nc1c(Cl)cccc1Cl`, for which the outcome was inactive.

As to `Cc1ccc(C)c(O)c1C`, the compound was called inactive.

`COc1ccc2c(c1)c(CC(=O)O)c(C)n2C(=O)c1ccc(Cl)cc1`: the call was inactive.

Take `CN[C@H]1CC[C@@H](c2ccc(Cl)c(Cl)c2)c2ccc(S(N)(=O)=O)cc21`: the half-maximal activity concentration (AC50) was 19.9 µM (active).

Turning to `COc1cc(-c2nc(NC(=O)c3cc4cc(C)cc(C)c4n3CC(=O)O)sc2CCC2CCCCC2)c(OC)cc1Cl`, the AC50 was 49.1 µM (active).

Take `Cc1cc(NC(=O)C(=O)O)cc(C)c1Oc1ccc(O)c2c1CCC2`: the compound was called inactive.
